The target of assay [1] is Furin (Homo sapiens) (UniProt P09958). As to the kind of experiment: Furin counterscreen qHTS for Zika virus inhibitors (AID 1347149).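 Also: purified recombinant full-length human furin enzyme at 5 nM; fluorescence gain from furin cutting a BOC-RVRR-AMC peptide substrate over 15 min; top concentration of the series differs between compounds; nearly all actives have a fitted effect of over 70% in size.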 Conditions: furin enzymatic counterscreen, fluorogenic substrate; series mostly up to 57.5 µM. The method in brief:
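Fluorogenic cleavage of BOC-RVRR-AMC (2 microM final, Km ~15 µM) was monitored (ex 340, em 450 nm) at 37C after 15 min RT preincubation of 5 nM furin with compounds in HEPES pH 7.0 buffer with CaCl2 and Triton X-100. Percent inhibition was fitted to a 4-parameter Hill curve.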
Background: Counterscreens check selectivity or assay interference.

The subject of assay [2] is Zika virus NS2B-NS3 protease (unlinked). As to the kind of experiment: Optimization of GU AMC qHTS for Zika virus inhibitors: Unlinked NS2B-NS3 protease assay (AID 1347151). Also: nearly all actives have a fitted effect of over 80% in size. Also: potency is read from the fitted curve at half-maximal effect. Conditions: recombinant ZIKV NS2B-NS3 protease, fluorogenic AMC substrate; series mostly up to 52.5 µM. The method in brief: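 Noncovalent NS2B hydrophilic domain–NS3 protease complex (25 nM final) in 10 mM Tris-HCl pH 8.0, 0.01% Tween 20; AMC substrate, room temperature 15 min (~20% conversion); fluorescence change normalized, 4-parameter Hill fit.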

For assay [3], the system named is Zika virus NS2B-NS3 protease. As to the kind of experiment: Primary screen GU AMC qHTS for Zika virus inhibitors (AID 1347154). Also: nearly all actives have a fitted effect of over 70% in size. Also: potency is read from the fitted curve at half-maximal effect. Conditions: Zika NS2B-NS3 unlinked protease, AMC fluorogenic substrate; series mostly up to 54.1 µM. The essentials:
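Unlinked Zika NS2B hydrophilic domain/NS3 protease domain noncovalent complex (25 nM final) in 10 mM Tris-HCl pH 8.0, 0.01% Tween 20, with AMC peptide substrate. Fluorescence (ex 340, em 450 nm) change over 15 min, room temperature; percent inhibition fitted to 4-parameter Hill equation.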
Background: In qHTS, concentration-response curves come from the screen itself.

The target in assay [4] is N-terminal Xaa-Pro-Lys N-methyltransferase 1 (Homo sapiens) (UniProt Q9BV86). As to the kind of experiment: qHTS Assay for Inhibitors of N-terminal methyltransferase 1 (NTMT1): LOPAC validation of the NTMT1 SAHH-coupled ThioGlo3 Assay (AID 1347143). Also: nearly all actives have a fitted effect of over 70% in size. Conditions: recombinant NTMT1, SAHH-coupled ThioGlo3 fluorescence; series mostly up to 114 µM. The essentials: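 Fluorescence read-out (excitation 340nm, emission 450nm) of SAH-derived thiol, measured via SAHH coupling and ThioGlo3, taken immediately and after a 30 min room-temperature reaction, then normalized to the background read. Enzyme: NTMT1 at 125nM; cofactor SAM 100uM in the added reagent.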

In assay [5] the test system is Zika virus NS2B-NS3 protease (unlinked complex). As to the kind of experiment: Confirmatory screen GU AMC qHTS for Zika virus inhibitors (AID 1347153). Also: nearly all actives have a fitted effect of over 70% in size. Conditions: Recombinant NS2B-NS3 protease, AMC substrate fluorescence; series mostly up to 57.1 µM. The method in brief:
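Compounds were preincubated 15 min at room temperature with 25 nM noncovalent NS2B-NS3 protease at pH 8.0; AMC substrate added at 10 microM and 15-min fluorescence gain (340/450 nm) converted to percent inhibition, fitted 4-parameter.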

“And” between values parts separate entries of the source, which are not always exact repeats. Equal entries are not always repeated. Inconclusive results are not listed. A call without a number means that no potency is given here. The source made the active and inactive calls. Calls follow the shape of the dose curve; as a rule, active = well fitted curve in the direction sought with a large enough effect; inconclusive = small, poorly fitted or top-dose-only effect, or another doubt; inactive = no such curve, though single readings can be large; an effect the other way counts as inactive or inconclusive.

Sequence of Furin (Homo sapiens) (P09958 whole entry, looked up): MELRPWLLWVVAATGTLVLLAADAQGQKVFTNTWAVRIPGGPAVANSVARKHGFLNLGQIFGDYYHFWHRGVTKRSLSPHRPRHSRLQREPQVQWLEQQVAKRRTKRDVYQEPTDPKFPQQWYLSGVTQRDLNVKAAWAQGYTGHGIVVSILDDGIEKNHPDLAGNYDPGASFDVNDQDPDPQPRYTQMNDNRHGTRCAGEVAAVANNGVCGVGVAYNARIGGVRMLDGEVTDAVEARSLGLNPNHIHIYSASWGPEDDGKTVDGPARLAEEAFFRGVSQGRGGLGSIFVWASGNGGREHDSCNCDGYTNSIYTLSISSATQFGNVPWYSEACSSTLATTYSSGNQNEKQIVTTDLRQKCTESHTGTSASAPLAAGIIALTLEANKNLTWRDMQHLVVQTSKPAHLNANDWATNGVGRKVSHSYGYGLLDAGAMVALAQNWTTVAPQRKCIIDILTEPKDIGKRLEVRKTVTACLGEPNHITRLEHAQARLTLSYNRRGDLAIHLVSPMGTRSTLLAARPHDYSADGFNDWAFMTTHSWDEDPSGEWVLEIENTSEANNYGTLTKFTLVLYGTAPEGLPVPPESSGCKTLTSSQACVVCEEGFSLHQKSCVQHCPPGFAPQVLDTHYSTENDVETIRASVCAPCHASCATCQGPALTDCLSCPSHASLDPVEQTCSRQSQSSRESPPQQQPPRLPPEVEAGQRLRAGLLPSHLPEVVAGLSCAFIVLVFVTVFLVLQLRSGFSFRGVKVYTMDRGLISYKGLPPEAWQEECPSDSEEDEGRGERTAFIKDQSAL
Sequence of N-terminal Xaa-Pro-Lys N-methyltransferase 1 (Homo sapiens) (Q9BV86 whole entry, looked up): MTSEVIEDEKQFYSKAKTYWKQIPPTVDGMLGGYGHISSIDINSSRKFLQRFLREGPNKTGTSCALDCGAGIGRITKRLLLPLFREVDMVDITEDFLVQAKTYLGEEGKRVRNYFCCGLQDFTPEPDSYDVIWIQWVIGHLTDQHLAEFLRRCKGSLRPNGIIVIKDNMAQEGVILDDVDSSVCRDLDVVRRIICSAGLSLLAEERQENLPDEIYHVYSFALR

`Cc1cc(SCc2sc(-c3ccc(C(F)(F)F)cc3)nc2C)ccc1OCC(=O)O`: in assay [1], the Potency result is “inactive”.

As for `C[C@]12CCC(=O)C=C1CC[C@@H]1[C@@H]2[C@@H](O)C[C@@]2(C)[C@H]1CC[C@]2(O)C(=O)CO`, the Potency result in assay [2] and in assay [3] was “inactive” throughout.

Turning to `c1ccc([C@H]2CN3CCSC3=N2)cc1`, the Potency entry in assay [2] and in assay [3] was “inactive” in each case.

Take `CC(C)(Sc1ccc(CCN(CCCCC2CCCCC2)C(=O)NC2CCCCC2)cc1)C(=O)O`: the Potency entry in assay [4] and in assay [1] was “inactive” in each case. Besides, the Potency in assay [2] is 15 µM (active).

On to `Cc1ccccc1C(OCCN(C)C)c1ccccc1` (centres undefined), for which the Potency result in assay [2] and in assay [3] was “inactive” in each case.

For `O=C(O)CCc1ccc(NCc2cccc(Oc3ccccc3)c2)cc1`, the Potency entry in assay [2] and in assay [3] was “inactive” throughout.

As to `Clc1cccc(Cl)c1NC1=NCCN1`, the Potency result in assay [2] and in assay [3] was “inactive” throughout.

As for `NC[C@H](O)c1ccc(O)c(O)c1`, in assay [2], the Potency entry is “inactive”. Besides, the Potency in assay [3] was 10.2 µM (active) and 11.9 µM (active).

As to `CCCC(CCC)C(=O)O`, the Potency entry in assay [2] and in assay [3] was “inactive” in each case.

Regarding `NC(=O)c1cnccn1`, the Potency entry in assay [2] and in assay [3] was “inactive” throughout.

As for `Cc1ccnc(NS(=O)(=O)c2ccc(NC(=O)Nc3ccc(S(=O)(=O)Nc4nccc(C)n4)cc3)cc2)n1`, the Potency in assay [3] is 24.1 µM (active).

For the compound `CC(C)(C)NCC(O)c1ccc(O)c(CO)c1` (centres undefined), the Potency entry in assay [2] and in assay [3] was “inactive” throughout.

As to `CC(C)NCC(O)COc1ccc(COCCOC(C)C)cc1` (centres undefined), the Potency entry in assay [2] and in assay [3] was “inactive” throughout.

In the case of `Cc1ccc(N(CC2=NCCN2)c2cccc(O)c2)cc1`, the Potency entry in assay [2] and in assay [3] was “inactive” in each case.

As for `CN(C)C(=O)c1ccc(S(=O)(=O)c2ccc(NC(=O)[C@@](C)(O)C(F)(F)F)c(Cl)c2)cc1`, in assay [3], the Potency result is “inactive”.

In the case of `Cc1ccc(NC(=O)c2cccc(C(C)(C)C#N)c2)cc1Nc1ccc2ncn(C)c(=O)c2c1`, the Potency entry in assay [3] is “inactive”.

In the case of `NCCc1ccc(O)c(O)c1`, the Potency result in assay [3] was “inactive”.

As to `O=C1CCc2cc(OCCCCc3nnnn3C3CCCCC3)ccc2N1`, the Potency result in assay [2] and in assay [3] was “inactive” throughout.

Consider `Cc1cccc(-c2[nH]c(C(C)(C)C)nc2-c2ccc3nccnc3c2)n1`, for which the Potency entry in assay [2] and in assay [3] was “inactive” throughout.

For `CCOC(=O)N1CCC(=C2c3ccc(Cl)cc3CCc3cccnc32)CC1`, the Potency entry in assay [2] and in assay [3] was “inactive” throughout.

Regarding `Cc1[nH]c(=O)c(C#N)cc1-c1ccncc1`, the Potency result in assay [5] and in assay [3] was “inactive” throughout.

`COc1ccc2nc(S(=O)Cc3ncc(C)c(OC)c3C)[nH]c2c1` (centres undefined): the Potency result in assay [3] was “inactive”.

Consider `Cc1cnc(NC(=O)C2=C(O)c3ccccc3S(=O)(=O)N2C)s1`, for which the Potency result in assay [2] and in assay [3] was “inactive” each time.

On to `CC(C[N+](C)(C)C)OC(N)=O` (centres undefined), for which the Potency result in assay [2] and in assay [3] was “inactive” each time.

Regarding `N[C@@H]1CONC1=O`, the Potency entry in assay [2] and in assay [3] was “inactive” in each case.

Take `CC(=O)Oc1ccccc1C(=O)O`: the Potency is 26.7 µM (active) in assay [2] and 21.2 µM (active) in assay [3].

Regarding `O=C(O)COCCN1CCN(C(c2ccccc2)c2ccc(Cl)cc2)CC1` (centres undefined), the Potency result in assay [2] and in assay [3] was “inactive” each time.

With `C[C@@H]1CN(Cc2ccc(F)cc2)[C@@H](C)CN1C(=O)c1cc2c(C(=O)C(=O)N(C)C)cn(C)c2cc1Cl`, the Potency entry in assay [3] is “inactive”.

Turning to `OCCC#Cc1nc(-c2ccc(F)cc2)c(-c2ccncc2)n1CCCc1ccccc1`, the Potency result in assay [3] was “inactive”.

As for `Cc1cccc(-c2nn(C(=S)Nc3ccccc3)cc2-c2ccnc3ccccc23)n1`, the Potency result in assay [3] was “inactive”.

As to `Nc1ccc(S(=O)(=O)Nc2ccnn2-c2ccccc2)cc1`, the Potency entry in assay [2] and in assay [3] was “inactive” each time.

Take `O=C1CCC(N2C(=O)c3ccccc3C2=O)C(=O)N1` (centres undefined): the Potency entry in assay [2] and in assay [3] was “inactive” throughout.

In the case of `CC(C)(C)OC(=O)CN(Cc1ccc(Cl)cc1)Cc1ccc([N+](=O)[O-])s1`, the Potency entry in assay [3] is “inactive”.

With `C1COC(NC(C2CC2)C2CC2)=N1`, the Potency result in assay [2] and in assay [3] was “inactive” in each case.

For `O=C(Nc1nc2ccccc2n1CCN1CCOCC1)c1cccc([N+](=O)[O-])c1`, the Potency entry in assay [2] and in assay [3] was “inactive” in each case.

Turning to `O=c1[nH]c(-c2ccc(C(F)(F)F)cc2)nc2c1CSCC2`, the Potency result in assay [3] is “inactive”.

As for `Oc1ccc(C2CNCCc3c2cc(O)c(O)c3Cl)cc1` (centres undefined), the Potency was 16.8 µM (active) in assay [2] and 12.6 µM (active) in assay [3].

Regarding `CNC(=O)c1ccc(N2C(=S)N(c3ccc(C#N)c(C(F)(F)F)c3)C(=O)C2(C)C)cc1F`, the Potency entry in assay [3] is “inactive”.

As to `COc1ccc(-c2c(-c3ccc(O)cc3O)n[nH]c2C)cc1`, in assay [3], the Potency result was “inactive”.

In the case of `Cc1ccc2c(c1)C(=O)[C@@]1(O)CCN(c3ccccc3)C1=N2`, the Potency result in assay [3] was “inactive”.

With `CCOc1ccc(Cc2cc([C@@H]3O[C@H](CO)[C@@H](O)[C@H](O)[C@@H]3O)ccc2Cl)cc1`, the Potency result in assay [3] was “inactive”.

Turning to `CCn1c(-c2nonc2N)nc2c(C#CC(C)(C)O)ncc(OC[C@H]3CCCNC3)c21`, the Potency result in assay [3] is “inactive”.

On to `CC(C)OC(=O)C1=CN(C(=O)c2ccc(F)c(F)c2)CC(C)(C)c2c1[nH]c1ccccc21`, for which the Potency entry in assay [3] was “inactive”.

For the compound `CCCn1c(=O)c2[nH]c(C34CC5CC3C[C@@H](C5)C4)nc2n(CCC)c1=O`, in assay [3], the Potency entry was “inactive”.

As for `Cc1csc(NC(=O)c2sc3nc4c(c(C(F)(F)F)c3c2N)CCC4)n1`, in assay [3], the Potency entry was “inactive”.

`O=c1ncn2nc(Sc3ccc(F)cc3F)ccc2c1-c1c(Cl)cccc1Cl`: the Potency entry in assay [3] was “inactive”.

Consider `Cc1cnc(Nc2ccc(OCCN3CCCC3)cc2)nc1Nc1cccc(S(=O)(=O)NC(C)(C)C)c1`, for which the Potency entry in assay [3] was “inactive”.

With `Cc1cc2c(F)c(Oc3ncnn4cc(OC[C@@H](C)O)c(C)c34)ccc2[nH]1`, the Potency result in assay [3] was “inactive”.

Regarding `COc1ccc(CCN2CCN(CCCc3ccccc3)CC2)cc1OC`, in assay [3], the Potency entry was “inactive”.

On to `CC[C@@H](C)[C@H](NC(=O)[C@H](CC1CCCCC1)NC(=O)c1ccno1)C(=O)N1CCC2(CCc3ccccc32)CC1`, for which the Potency result in assay [3] was “inactive”.

With `CCCCCCCc1ccc(CCc2cccc(O)c2C(=O)O)cc1`, the Potency in assay [3] was 8.57 µM (active).

For `CC1(C)CNc2cc(NC(=O)c3cccnc3NCc3ccncc3)ccc21`, in assay [3], the Potency entry was “inactive”.

Consider `O=C1CCCC2=C1C(c1[nH]ncc1Cl)N=C(Nc1nc3ccccc3o1)N2` (centres undefined), for which the Potency entry in assay [3] is “inactive”.

For the compound `O=C1[C@H](Cc2ccc(O)cc2)N2C(=O)CCN(C(=O)NCc3ccccc3)[C@H]2CN1Cc1cccc2ccccc12`, the Potency entry in assay [3] is “inactive”.

For the compound `COc1ccc(C2=N[C@H](c3ccc(Cl)cc3)[C@H](c3ccc(Cl)cc3)N2C(=O)N2CCNC(=O)C2)c(OC(C)C)c1`, the Potency result in assay [3] is “inactive”.

Regarding `CC(c1cc2ccccc2s1)N(O)C(N)=O` (centres undefined), the Potency result in assay [3] is “inactive”.

Consider `Cc1n[nH]c(C)c1Cc1sc2c(c1C(=O)N1C[C@H](O)CO1)c(=O)n(C)c(=O)n2CC(C)C`, for which the Potency entry in assay [3] is “inactive”.

As to `Fc1ccc(Cl)cc1-c1nc(Nc2ccncc2)c2nccnc2n1`, the Potency entry in assay [3] was “inactive”.

As for `O=S(=O)(N=Cc1c(O)ccc2ccccc12)c1cccs1`, the Potency result in assay [3] was “inactive”.

With `N#CC[C@H](C1CCCC1)n1cc(-c2ncnc3[nH]ccc23)cn1`, the Potency in assay [3] was 24.1 µM (active).

Regarding `COc1ccccc1[C@H](c1cccc2ccccc12)[C@@](C)(C#N)C(=O)N1CCC(c2cccc(C(F)(F)F)c2)CC1`, in assay [3], the Potency result was “inactive”.

With `CCOC(=O)C1=C[C@@]2(CC)CCCN3CCc4c(n1c1ccccc41)[C@H]32`, in assay [3], the Potency result was “inactive”.

These data come from PubChem BioAssay (NCATS).
